# TROY NFkB inh – blocks TROY-dependent signaling in reporter cells; Q293 LMP1-TROYcd NF-kB luciferase reporter, 4 h; inhibition, % at 10 µM; 0.98% of 360,000 active; AID 1347056;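 active = compounds whose plate-normalised and pattern-corrected inhibition of the luciferase reporter signal at the single screening dose is 50% or more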
# LGR2 antag – inhibitors of bursicon-induced Drosophila LGR2 receptor cAMP signaling | HEK293 LGR2, CRE-luciferase, bursicon-stimulated, 4 h | inhibition, % at 9.99 µM | 0.35% of 380,000 active | AID 720647;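 active = drop in luminescence signal, shown as inhibition above about 50% in the replicate tests, limit read from the data, passing the limit was not always enough; inconclusive = probably only some replicates passing the limit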;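 note: agonist challenge used bursicon conditioned medium at about half maximal strength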
# HSP90 refold inh – inhibitors of HSP90 luciferase refolding in rabbit reticulocyte lysate; luciferase refolding luminescence, 3 h; inhibition, % at 5.6 µM; 0.91% of 290,000 active;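 active = inhibition above the screen-wide mean plus 3 SD, computed separately per campaign, cut at about 16% in these data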;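 note: inhibitors lower the luminescence because luciferase stays unfolded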
# TWEAK-Fn14 inh – blocks TWEAK-Fn14 interaction in a reporter cell assay; TWEAK-stimulated Fn14 reporter cells, luciferase luminescence, 8 h; inhibition, % at 10 µM; 2% of 360,000 active; AID 1159606; in the data active = inhibition above about 50%
# HSP90 inh confirm – HSP90 inhibition, confirmation assay. rabbit reticulocyte lysate, luciferase refolding luminescence, 3 h. 64% of 2,300 active. shares compounds with HSP90 refold inh. AID 1846. inhibition, % at 5.9 µM; in the data active = inhibition above about 18%
# FLuc counter – counter-screen for HSP90 inhibitors: inhibitors of firefly luciferase | shares compounds with HSP90 refold inh | purified native firefly luciferase, luminescence | inhibition, % at 5.9 µM | 48% of 2,300 active;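 active = inhibition above the mean inhibition of all tested sample wells plus 3 SD, cut at about 10% in these data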
# Target sequence (P08659 whole entry, looked up): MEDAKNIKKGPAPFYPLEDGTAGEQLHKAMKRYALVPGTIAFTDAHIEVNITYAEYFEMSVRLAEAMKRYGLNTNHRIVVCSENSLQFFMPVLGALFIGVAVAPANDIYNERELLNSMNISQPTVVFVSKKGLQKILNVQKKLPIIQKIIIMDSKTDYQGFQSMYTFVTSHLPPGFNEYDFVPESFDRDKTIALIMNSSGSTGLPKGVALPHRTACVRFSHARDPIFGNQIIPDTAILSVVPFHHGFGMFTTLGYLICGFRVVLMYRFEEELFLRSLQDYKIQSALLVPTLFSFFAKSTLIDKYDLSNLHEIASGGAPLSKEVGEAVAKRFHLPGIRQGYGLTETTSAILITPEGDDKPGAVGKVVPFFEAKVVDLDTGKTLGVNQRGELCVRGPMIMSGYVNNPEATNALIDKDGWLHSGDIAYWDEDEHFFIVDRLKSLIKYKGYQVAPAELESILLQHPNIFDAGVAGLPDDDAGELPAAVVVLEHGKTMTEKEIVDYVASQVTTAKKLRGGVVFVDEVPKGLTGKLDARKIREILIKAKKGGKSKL
# A number is an active result; . = inactive; ? = inconclusive; / = no result shown. This is a sample that favours compounds with a hit; in the whole collection about 2.2% have one here.
SMILES,TROY NFkB inh,LGR2 antag,HSP90 refold inh,TWEAK-Fn14 inh,HSP90 inh confirm,FLuc counter
C[C@@H]1CCCCO[C@H](CN(C)CC2CCCCC2)[C@H](C)CN([C@H](C)CO)C(=O)c2cc(NC(=O)CCC(F)(F)F)ccc2O1,/,.,/,/,/,/
Cc1ccc(NCc2nc3ccccc3n2C)c(C)c1,.,.,28.5,.,45.1,39.3
CC(C)(C)N=C1NN=C(c2ccc(Cl)cc2)CS1,62,.,20,65,22,22
COCCNC(=O)[C@@H]1[C@@H](CO)[C@@H]2Cn3c(cccc3=O)[C@@H]2N1Cc1ccccc1OC,/,.,/,/,/,/
CC1=CC(C)(C)Nc2ccc(OC(=O)c3ccco3)cc21,.,.,17.3,87.8,32.5,.
CCc1cc(C(=O)c2ccccc2)c(N)s1,.,.,20.6,.,.,.
O=C(NCc1ccccc1)C(=O)Nc1nc(C23CC4CC(CC(C4)C2)C3)cs1,.,.,.,.,/,/
CCc1ccc(S(=O)(=O)/N=C2\C=C(Nc3ccc(O)cc3)C(=O)c3ccccc32)cc1,74,/,31,94,72,.
CC(=O)N(C)c1ccc(N=Nc2c(C)[nH]n(C(N)=S)c2=O)cc1,.,.,20.4,.,.,.
O=C(N/N=C\c1ccc(-c2ccccc2[N+](=O)[O-])o1)C1COc2cc3ccccc3cc2O1 (stereo not given),.,.,22,.,.,.
O=C(Nc1cccnc1)c1cc(-c2ccccc2)on1,.,/,.,.,/,/
O=C(CC1CC1)N1[C@H](CO)[C@@H]2c3ccccc3N(S(=O)(=O)c3ccccc3)C[C@@H]21,/,.,/,/,/,/
Cc1ccc(C(=O)/C=C2\NCC(C)NC2=O)cc1 (stereo not given),/,53.7,37.4,54.1,56.2,43.1
CO[C@H]1CN(C)C(=O)c2ccc(NC(=O)c3ccc(F)cc3)cc2OC[C@H](C)N(C(=O)CN(C)C)C[C@H]1C,/,.,/,/,/,/
COc1ccc(CN2CC(C(=O)N3CCOCC3)CC2=O)cc1 (stereo not given),.,/,.,.,/,/
Cc1ccc(C(=O)Nc2ccc3c(c2)OCO3)cc1,.,/,66,53,52,38
COc1ccc2c3c(n(C)c2c1)[C@H](CO)N(C(=O)NC(C)C)CC31CN(CC2CC2)C1,/,.,/,/,/,/
CCCOc1cccc(C(=O)Nc2ccc3c(c2)OCCO3)c1,.,.,21,.,40,25
O=C(Nc1ccc(Cl)cc1)Nc1cccc(C(=O)O)c1,.,92.2,78.2,.,88.9,86.7
COc1cccc(/C=C/c2ccccn2)c1O,.,.,17.3,.,17.4,9.9
O=C1CC(c2ccc3c(c2)OCCO3)Oc2ccccc21 (stereo not given),.,.,.,.,/,/
Cc1ccccc1N1CCN(CC(=O)Nc2nc(C)c(C(=O)N(C)C)s2)CC1,.,.,.,.,/,/
O=C1/C(=C\c2cc(Br)cc(Br)c2O)SC(=S)N1Cc1ccccc1,.,/,.,.,/,/
Cc1cc(C(=O)Cn2nc(C(=O)O)c3ccccc3c2=O)c(C)n1-c1ccccc1,70,.,25,.,62,31
Clc1ccc(CSc2nc3ccncc3[nH]2)cc1,.,.,26.8,.,64.0,44.9
SMILES,TROY NFkB inh,LGR2 antag,HSP90 refold inh,TWEAK-Fn14 inh,HSP90 inh confirm,FLuc counter
COc1ccc2c3c([nH]c2c1)[C@H](CO)N(C(=O)C1CCC1)CC31CN(S(C)(=O)=O)C1,/,.,/,/,/,/
O=C(CSc1nc2ccccc2[nH]1)NCCc1ccc(Cl)cc1,.,.,25,.,.,.
Brc1ccc(-c2ncc3ccccn23)cc1,.,.,27,.,.,.
O=C(Nc1cccc(C(=O)O)c1)Nc1ccccc1Cl,.,70.4,76.6,.,73.6,71.3
COc1ccc2nc(NC(=O)c3ccco3)sc2c1,.,81,41,81,58,56
Cc1ccc2oc(=O)c(/C=C(\O)c3cccs3)nc2c1,.,/,18,.,42,.
COc1cccc(/C=C2\SC(=O)NC2=O)c1OCc1ccc(C(=O)O)cc1,.,.,22.8,.,.,.
CN(C)S(=O)(=O)N1CCC(Oc2ccc(C(=O)NC3CCOC(C)(C)C3)cc2)CC1 (stereo not given),.,.,.,.,/,/
O=C(O)c1cccc(Nc2nc(N3CCOCC3)nc(N3CCOCC3)n2)c1,.,.,.,.,/,/
Cc1cc(C(=O)COC(=O)c2cc(Cl)ccc2N)c(C)n1Cc1ccco1,.,.,.,.,/,/
COCCn1c(C)cc(C(=O)CSc2n[nH]c(N)n2)c1C,.,/,.,.,/,/
Cc1cc2c3c(c1)C(C)(c1ccccc1)CC(C)(C)N3C(=O)C21C(C#N)=C(N)OC2=C1C(=O)CC(C)(C)C2 (stereo not given),.,/,.,.,/,/
C[C@@H]1CN([C@@H](C)CO)C(=O)c2cc(NC(=O)NC3CCCCC3)ccc2O[C@@H](C)CCCCO[C@H]1CN(C)CC1CCCCC1,/,.,/,/,/,/
O=C(NC1CC1)c1ccc(-c2nc3ccccc3s2)s1,70.8,/,76.0,96.7,80.5,77.1
CCOc1ccc(CNc2ccc(N3CCN(Cc4ccccc4)CC3)cc2)cc1,.,.,.,.,/,/
CCN(CC)c1ccc2cc(NC(=O)CCC(=O)O)c(=O)oc2c1,69,.,33,91,36,.
CCN(CC)CCn1c(=S)[nH]c2ccc(Cl)cc2c1=O,.,/,45,.,.,.
O=C(C[C@H]1C=C[C@H](NC(=O)c2ccc3c(c2)OCO3)[C@H](CO)O1)NCc1ccc(F)cc1,/,.,/,/,/,/
O=[N+]([O-])c1cccc(S(=O)(=O)Nc2ccc(S(=O)(=O)N3CCCC3)cc2)c1,.,.,.,.,/,/
Cc1[nH]nc(NCCO)c1[N+](=O)[O-],.,.,.,.,/,/
CC(=O)N1CCCCN2[C@@H](CO)[C@@H](c3ccc(Br)cc3)[C@@H]2C1,/,.,/,/,/,/
CC(C)NC(=O)N1C[C@@H]2[C@H](c3ccccc31)[C@@H](CO)N2C(=O)c1ccccn1,/,.,/,/,/,/
Cc1ccc(O)c(NC(=S)NC(=O)/C=C/c2ccccc2)c1,.,.,.,.,/,/
C[C@@H]1CN([C@H](C)CO)C(=O)c2cc(NC(=O)Nc3ccccc3)ccc2O[C@H]1CN(C)Cc1ccncc1,/,.,/,/,/,/
CCC(=O)N1C[C@@H]2[C@H](c3ccccc31)[C@@H](CO)N2Cc1ccccc1F,/,.,/,/,/,/
SMILES,TROY NFkB inh,LGR2 antag,HSP90 refold inh,TWEAK-Fn14 inh,HSP90 inh confirm,FLuc counter
COc1ccc(-n2ncc3c(N4CCCCC4)ncnc32)cc1,86.3,/,67.0,104.3,89.6,86.2
CN(C)c1ccc(-c2nc3ccccc3c(=O)[nH]2)cc1,.,66,34,.,68,53
Nc1c(C(=O)Nc2cccc(C(=O)O)c2)sc2nc3c(cc12)CCCC3,.,76.0,91.4,.,97.1,89.7
C[C@H](C(=O)N(C)C[C@@H]1OCc2ccccc2-c2c(n(C)c3ccccc23)C(=O)N([C@@H](C)CO)C[C@@H]1C)c1ccccc1,/,.,/,/,/,/
O=C(O)c1cc(N/N=C/C=C/c2ccccc2)ccc1Cl,.,.,27.2,.,36.7,.
CNC[C@H]1Oc2ccc(NC(=O)Cc3ccccc3)cc2C(=O)N([C@H](C)CO)C[C@H]1C,/,.,/,/,/,/
Cc1cc2ccccc2n1CCNC(=O)c1ccc(Br)o1,.,.,17.0,.,.,.
CCSc1ccc2nnc(-c3ccc(F)cc3)n2n1,.,.,88,.,.,.
O=C(C[C@@H]1CC[C@@H]2[C@H](COC[C@@H](O)CN2C(=O)Nc2ccccc2)O1)NCc1ccncn1,/,.,/,/,/,/

# Assay outcomes from PubChem BioAssay.
